Results published in PubChem BioAssay (EPA / NIEHS).
Values joined by “and” are separate entries in the source; they are usually repeats but may differ in a detail not shown here. Equal values may be shown once. Inconclusive results are not listed. Where a structure was tested more than once in an assay, its records may differ in their call. Active and inactive are the calls of the source. The calls were made as follows: active = hit-call score of the fitted dose curve at least 0.9, where 1 is the maximum; inconclusive = response in the unintended direction; inactive = score below 0.9.

Tests used:
[1] = target: Estrogen receptor (Homo sapiens) + Estrogen receptor beta (Homo sapiens) (UniProt P03372+Q92731); assay: OT_ER_ERaERb_1440: Odyssey Thera (OT) 24-hour HEK293T Protein-Complementation Assay for Estrogen Receptor-alpha/-beta Homodimer (AID 2283356);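 also: heteromer of ER alpha and ER beta binding domains; hits raise reporter fluorescence and both agonists and antagonists give an increase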
In short: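 Heterodimerisation of ERα (aa 310-547) and ERβ (aa 263-489) ligand binding domains was tracked as fluorescence gain in stably transfected HEK293T cells following 24 h dosing, normalised to DMSO controls.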

[2] = target: Estrogen receptor beta (Homo sapiens) (UniProt Q92731); assay: OT_ER_ERbERb_0480: Odyssey Thera (OT) 8-hour HEK293T Protein-Complementation Assay for Estrogen Receptor-beta/-beta Homodimer (AID 2283357);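 also: active means signal gain over DMSO baseline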
In short: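 Fluorescence gain from complemented reporter fragments on ER-beta LBD homodimer in HEK293T was quantified against DMSO controls after 8 h treatment, fixation in 4% formaldehyde and Draq5 staining.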

[3] = target: Androgen Receptor/SRC-1 Co-activator, AR (gene 367) (UniProt P10275); assay: OT_AR_ARSRC1_0960: Odyssey Thera (OT) 16-hour HEK293T Protein-Complementation Assay for Androgen Receptor/SRC-1 Co-activator (AID 2283353);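 also: actives raise the signal above DMSO so potency reflects increased AR and SRC-1 complex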
In short: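 Sixteen-hour cell assay: Venus halves fused to AR and SRC-1 in HEK293T report binding. Images at 488/635 nm give an N/C ratio in the 488 nm channel over ≥400 cells, analysed as signal increase over DMSO.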

[4] = target: Androgen Receptor/SRC-1 Co-activator, AR (gene 367) (UniProt P10275); assay: OT_AR_ARSRC1_0480: Odyssey Thera (OT) 8-hour HEK293T Protein-Complementation Assay for Androgen Receptor/SRC-1 Co-activator (AID 2283354);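 also: hits raise the complementation signal above DMSO so AC50 marks enhancers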
In short: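 After 8 h dosing, stably expressing HEK293T cells with split-Venus AR/SRC-1 fusions were imaged (488, 635nm). The 488nm N/C ratio per image gave the endpoint, analysed in the positive direction against DMSO.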

[5] = target: human Peroxisome Proliferator-activated Receptor alpha (PPARa), PPARA (gene 5465) (UniProt Q07869); assay: NVS_NR_hPPARa: NovaScreen (NVS) Nuclear Receptor Binding Assay for human Peroxisome Proliferator-activated Receptor alpha (PPARa) (AID 2283359);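 also: activity means loss of TR-FRET signal versus DMSO baseline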
In short: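 One-hour incubation, cell-free extracted protein, TR-FRET binding readout; signal loss vs DMSO scored. Screen: 25 uM duplicates, confirmatory dose series for actives.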

[6] = target: Glucocorticoid receptor (Homo sapiens) (UniProt P04150); assay: NVS_NR_hGR: NovaScreen (NVS) Nuclear Receptor Binding Assay for human Glucocorticoid Receptor (GR) (AID 2283363);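 as to AC50: activity is loss of specific radioligand binding signal relative to DMSO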
In short: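 Single-readout cell-free binding: radioligand plus extracted receptor, 16-hour dosing, filter radiodetection; 25 uM duplicate primary, concentration series secondary.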

[7] = test system: guinea pig Dopamine Transporter (DAT), gene 100714898; assay: NVS_TR_gDAT: NovaScreen (NVS) Transporter Assay for guinea pig Dopamine Transporter (DAT) (AID 2283369);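 also: active compounds lower bound radioligand signal relative to DMSO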
In short: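 Test chemicals were incubated 2 h with guinea pig striatal membranes and a radioligand; bound label was separated by filtration and counted. Screening ran at 25 uM, followed by concentration-response testing to a 50 uM maximum.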

[8] = target: Peroxisome proliferator-activated receptor gamma (Homo sapiens) (UniProt P37231); assay: NVS_NR_hPPARg: NovaScreen (NVS) Nuclear Receptor Binding Assay for human Peroxisome Proliferator-activated Receptor gamma (PPARg) (AID 2283370)
In short: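 Fluorescence polarization measures competitive binding to extracted PPARg in a cell-free format. Reading is taken at 2 h; activity is signal loss relative to DMSO. Screening at 25 uM in duplicate preceded confirmatory dose series.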

[9] = test system: rat Norepinephrine Transporter (NET), gene 83511; assay: NVS_TR_rNET: NovaScreen (NVS) Transporter Assay for rat Norepinephrine Transporter (NET) (AID 2283373)
In short: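 Competitive radioligand displacement at the rat NET using forebrain membrane preparations, 1 h incubation, filter-based scintillation readout. Primary testing in duplicate at a single 25 uM concentration; confirmed actives retested across concentrations.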

[10] = target: human Dopamine Transporter (DAT), SLC6A3 (gene 6531) (UniProt Q01959); assay: NVS_TR_hDAT: NovaScreen (NVS) Transporter Assay for human Dopamine Transporter (DAT) (AID 2283374);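 also: activity means loss of bound radioligand signal relative to DMSO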
In short: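 Extracted human SLC6A3 protein incubated 1 h with radioligand and test chemical; bound fraction separated on filters and counted. Single 25 uM duplicate screen preceded concentration-response follow-up; positive and negative controls on every plate.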

[11] = target: rat Serotonin Transporter (SERT), Slc6a4 (gene 25553) (UniProt P31652); assay: NVS_TR_rSERT: NovaScreen (NVS) Transporter Assay for rat Serotonin Transporter (SERT) (AID 2283375)
In short: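 Steps: rat forebrain membranes dosed with chemical (25 uM duplicate primary; concentration series for actives); 1 h incubation; labelled ligand bound, filtered, counted by scintillation. Activity scored as signal loss vs DMSO.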

[12] = target: human Serotonin Transporter (SERT), SLC6A4 (gene 6532) (UniProt P31645); assay: NVS_TR_hSERT: NovaScreen (NVS) Transporter Assay for human Serotonin Transporter (SERT) (AID 2283372)
In short: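 Human platelet membrane preparation; displacement of radioligand from serotonin transporter measured after 1 h by filtration and scintillation counting. Single 25 uM duplicate screen, then concentration series for actives, with DMSO as negative baseline.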

PGR (gene 5241) = PGR (gene 5241) (UniProt P06401); assay: NVS_NR_hPR: NovaScreen (NVS) Nuclear Receptor Binding Assay for human Progestron Receptor (PR) (AID 2283360);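 also: active means loss of bound radioligand signal versus DMSO baseline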
In short: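 T47D lysate; tritiated or iodinated radioligand; scintillation count at 18 h. DMSO = negative control/baseline. Primary: 25 uM, duplicate. Secondary: concentration series for actives.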

[13] = target: human Adenosine Transporter (Adot), SLC29A1 (gene 2030) (UniProt Q99808); assay: NVS_TR_hAdoT: NovaScreen (NVS) Transporter Assay for human Adenosine Transporter (Adot) (AID 2283368)
In short: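 Binding displacement on U937 extracted protein, read 1 h post-dose by filtration and scintillation counting. Primary duplicate test at 25 uM, then singleton concentration series with 50 uM top; DMSO baseline.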

[14] = target: rat Androgen Receptor (AR), Ar (gene 24208) (UniProt P15207); assay: NVS_NR_rAR: NovaScreen (NVS) Nuclear Receptor Binding Assay for rat Androgen Receptor (AR) (AID 2283366)
In short: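 Actives from a duplicate single-concentration (25 uM) primary run went on to concentration series. Displacement of radioligand was counted by filtration and scintillation, 18 h post-dose, using prostate extracts from testosterone-pretreated rats, with DMSO as baseline.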

[15] = target: guinea pig Sigma Receptor, Non-selective Binding, SIGMAR1 (gene 100135589) (UniProt Q60492); assay: NVS_OR_gSIGMA_NonSelective: NovaScreen (NVS) Nuclear Receptor Binding Assay for guinea pig Sigma Receptor, Non-selective Binding (AID 2283367)
In short: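 Test chemicals were screened in duplicate at 25 uM, then in concentration series if active, against radioligand binding to guinea pig brain membranes; filtration and scintillation counting at 1 h measured remaining bound ligand.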

[16] = target: Retinoic acid receptor alpha (Homo sapiens) (UniProt P10276); assay: NVS_NR_hRARa_Agonist: NovaScreen (NVS) Nuclear Receptor Binding Assay for human Retinoic Acid Alpha Receptor Agonism (RAR) (AID 2283361)
In short: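 Compounds screened at 25 uM, duplicate, then in concentration series if active. Detection: TR-FRET gain of signal versus DMSO after 2 h with cell-free extracted RARα.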

[17] = target: human Thyroid Receptor Alpha (TRa), THRA (gene 7067) (UniProt P10827); assay: NVS_NR_hTRa_Antagonist: NovaScreen (NVS) Nuclear Receptor Binding Assay for human Thyroid Receptor Alpha Antagonism (TRa) (AID 2283362)
In short: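 Chemicals were first screened in duplicate at 25 uM, then actives were retested in concentration series. Binding to the extracted receptor was measured 1 h after dosing by AlphaLISA chemiluminescence, with decreased signal versus DMSO scored as activity.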

[18] = target: rat Mineralocorticoid Receptor (MR), Nr3c2 (gene 25672) (UniProt P22199); assay: NVS_NR_rMR: NovaScreen (NVS) Nuclear Receptor Binding Assay for rat Mineralocorticoid Receptor (MR) (AID 2283355)
In short: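 Single-concentration duplicate screen (25 uM) of radioligand binding in adrenalectomized rat brain supernatant; scintillation detection 24 h after dosing. Positive and negative controls ran on each plate, and confirmed actives went to concentration-response.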

Measured: AC50

PGR (gene 5241), sequence (P06401 whole entry, looked up): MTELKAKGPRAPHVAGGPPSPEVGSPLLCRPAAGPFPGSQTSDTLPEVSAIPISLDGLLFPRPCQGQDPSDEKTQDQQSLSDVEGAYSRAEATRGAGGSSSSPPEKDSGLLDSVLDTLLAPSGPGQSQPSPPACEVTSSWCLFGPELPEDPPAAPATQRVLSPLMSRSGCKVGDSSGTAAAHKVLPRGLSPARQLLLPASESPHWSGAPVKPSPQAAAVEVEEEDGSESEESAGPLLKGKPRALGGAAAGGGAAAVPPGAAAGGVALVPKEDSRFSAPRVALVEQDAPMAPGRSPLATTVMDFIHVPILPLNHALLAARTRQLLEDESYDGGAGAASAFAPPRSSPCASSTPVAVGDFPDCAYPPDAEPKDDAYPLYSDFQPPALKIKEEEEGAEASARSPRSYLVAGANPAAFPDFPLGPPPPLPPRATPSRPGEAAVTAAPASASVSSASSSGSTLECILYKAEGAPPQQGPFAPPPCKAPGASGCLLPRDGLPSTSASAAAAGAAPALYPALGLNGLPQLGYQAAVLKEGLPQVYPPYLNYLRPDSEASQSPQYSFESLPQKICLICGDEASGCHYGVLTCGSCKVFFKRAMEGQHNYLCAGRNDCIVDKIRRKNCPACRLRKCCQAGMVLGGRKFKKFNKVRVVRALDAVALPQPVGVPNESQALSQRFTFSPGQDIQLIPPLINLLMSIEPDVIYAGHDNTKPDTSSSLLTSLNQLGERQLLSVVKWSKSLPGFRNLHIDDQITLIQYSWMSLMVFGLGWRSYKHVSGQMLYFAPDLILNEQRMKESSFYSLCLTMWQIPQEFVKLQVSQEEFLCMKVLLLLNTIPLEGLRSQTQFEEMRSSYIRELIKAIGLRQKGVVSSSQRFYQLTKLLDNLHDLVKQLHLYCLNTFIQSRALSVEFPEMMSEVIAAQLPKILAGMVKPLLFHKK
human Dopamine Transporter (DAT), SLC6A3 (gene 6531), sequence (Q01959 whole entry, looked up): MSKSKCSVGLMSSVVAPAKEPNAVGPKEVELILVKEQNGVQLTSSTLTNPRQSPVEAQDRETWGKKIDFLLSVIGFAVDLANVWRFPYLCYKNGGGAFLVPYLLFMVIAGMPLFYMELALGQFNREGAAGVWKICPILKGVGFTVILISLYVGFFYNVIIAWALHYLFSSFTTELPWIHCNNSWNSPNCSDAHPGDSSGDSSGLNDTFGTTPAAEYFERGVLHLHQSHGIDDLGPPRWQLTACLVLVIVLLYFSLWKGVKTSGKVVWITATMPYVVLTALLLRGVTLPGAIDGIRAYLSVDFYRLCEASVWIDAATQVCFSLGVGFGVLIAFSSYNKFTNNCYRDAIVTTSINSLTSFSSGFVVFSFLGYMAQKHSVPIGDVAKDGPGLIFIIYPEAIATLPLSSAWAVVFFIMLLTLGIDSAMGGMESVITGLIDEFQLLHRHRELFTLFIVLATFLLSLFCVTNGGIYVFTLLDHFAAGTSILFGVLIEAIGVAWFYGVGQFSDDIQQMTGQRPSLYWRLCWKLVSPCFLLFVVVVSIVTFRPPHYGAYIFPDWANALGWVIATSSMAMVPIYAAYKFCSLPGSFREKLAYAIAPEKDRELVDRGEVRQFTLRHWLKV
Retinoic acid receptor alpha (Homo sapiens), sequence (P10276 whole entry, looked up): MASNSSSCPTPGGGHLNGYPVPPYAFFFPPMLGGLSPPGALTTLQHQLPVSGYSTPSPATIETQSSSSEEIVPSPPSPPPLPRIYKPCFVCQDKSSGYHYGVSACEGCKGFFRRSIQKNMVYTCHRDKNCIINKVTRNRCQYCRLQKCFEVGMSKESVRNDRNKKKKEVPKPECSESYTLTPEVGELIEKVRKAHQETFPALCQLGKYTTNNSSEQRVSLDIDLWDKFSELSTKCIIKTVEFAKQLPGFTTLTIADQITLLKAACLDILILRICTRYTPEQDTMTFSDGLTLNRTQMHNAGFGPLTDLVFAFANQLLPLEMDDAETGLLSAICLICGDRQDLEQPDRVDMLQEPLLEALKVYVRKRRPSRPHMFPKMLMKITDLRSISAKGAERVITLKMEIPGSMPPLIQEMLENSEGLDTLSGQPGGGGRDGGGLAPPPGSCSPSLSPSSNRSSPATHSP
human Serotonin Transporter (SERT), SLC6A4 (gene 6532), sequence (P31645 whole entry, looked up): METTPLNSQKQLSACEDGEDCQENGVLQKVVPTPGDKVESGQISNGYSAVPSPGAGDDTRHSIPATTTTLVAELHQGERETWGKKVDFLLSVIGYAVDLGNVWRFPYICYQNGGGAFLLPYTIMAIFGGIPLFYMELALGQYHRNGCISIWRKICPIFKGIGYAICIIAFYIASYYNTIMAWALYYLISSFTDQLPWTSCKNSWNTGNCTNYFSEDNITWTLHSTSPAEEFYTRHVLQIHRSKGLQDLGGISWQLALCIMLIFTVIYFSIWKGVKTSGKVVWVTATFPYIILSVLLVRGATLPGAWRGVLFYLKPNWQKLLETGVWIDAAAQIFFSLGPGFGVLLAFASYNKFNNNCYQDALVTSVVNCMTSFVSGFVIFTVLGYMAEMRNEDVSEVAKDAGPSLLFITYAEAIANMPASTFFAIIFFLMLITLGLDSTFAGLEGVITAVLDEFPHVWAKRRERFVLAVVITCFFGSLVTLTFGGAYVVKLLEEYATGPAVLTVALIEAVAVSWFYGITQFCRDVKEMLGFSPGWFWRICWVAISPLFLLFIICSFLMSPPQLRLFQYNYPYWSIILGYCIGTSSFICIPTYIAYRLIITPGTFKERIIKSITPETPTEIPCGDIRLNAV
Estrogen receptor beta (Homo sapiens), sequence (Q92731 whole entry, looked up, the tested form may be a part): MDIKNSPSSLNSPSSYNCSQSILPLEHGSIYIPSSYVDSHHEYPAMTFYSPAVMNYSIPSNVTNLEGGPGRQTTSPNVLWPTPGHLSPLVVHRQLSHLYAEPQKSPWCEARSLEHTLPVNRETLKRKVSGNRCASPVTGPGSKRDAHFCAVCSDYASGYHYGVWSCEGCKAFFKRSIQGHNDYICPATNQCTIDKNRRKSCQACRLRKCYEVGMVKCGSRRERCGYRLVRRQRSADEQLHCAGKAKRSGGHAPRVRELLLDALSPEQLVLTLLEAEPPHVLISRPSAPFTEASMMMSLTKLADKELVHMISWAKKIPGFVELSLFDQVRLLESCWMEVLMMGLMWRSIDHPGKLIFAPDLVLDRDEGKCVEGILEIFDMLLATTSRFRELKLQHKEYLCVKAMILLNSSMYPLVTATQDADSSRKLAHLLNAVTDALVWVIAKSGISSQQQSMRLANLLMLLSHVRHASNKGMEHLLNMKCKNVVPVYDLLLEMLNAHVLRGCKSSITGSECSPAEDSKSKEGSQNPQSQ
human Adenosine Transporter (Adot), SLC29A1 (gene 2030), sequence (Q99808 whole entry, looked up): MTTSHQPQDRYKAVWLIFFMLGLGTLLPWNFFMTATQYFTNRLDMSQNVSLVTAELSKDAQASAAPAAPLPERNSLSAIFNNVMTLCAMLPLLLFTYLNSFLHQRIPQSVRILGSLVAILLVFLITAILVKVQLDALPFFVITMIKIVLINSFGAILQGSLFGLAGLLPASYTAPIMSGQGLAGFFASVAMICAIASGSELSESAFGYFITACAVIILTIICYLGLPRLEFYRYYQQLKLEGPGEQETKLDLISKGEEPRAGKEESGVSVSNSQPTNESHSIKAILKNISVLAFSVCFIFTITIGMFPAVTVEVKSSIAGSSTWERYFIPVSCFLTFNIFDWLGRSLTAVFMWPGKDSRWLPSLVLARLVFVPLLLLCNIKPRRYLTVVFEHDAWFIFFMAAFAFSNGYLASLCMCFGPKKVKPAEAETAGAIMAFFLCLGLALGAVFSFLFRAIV
Estrogen receptor (Homo sapiens) + Estrogen receptor beta (Homo sapiens), sequence (P03372 whole entry, looked up, the tested form may be a part): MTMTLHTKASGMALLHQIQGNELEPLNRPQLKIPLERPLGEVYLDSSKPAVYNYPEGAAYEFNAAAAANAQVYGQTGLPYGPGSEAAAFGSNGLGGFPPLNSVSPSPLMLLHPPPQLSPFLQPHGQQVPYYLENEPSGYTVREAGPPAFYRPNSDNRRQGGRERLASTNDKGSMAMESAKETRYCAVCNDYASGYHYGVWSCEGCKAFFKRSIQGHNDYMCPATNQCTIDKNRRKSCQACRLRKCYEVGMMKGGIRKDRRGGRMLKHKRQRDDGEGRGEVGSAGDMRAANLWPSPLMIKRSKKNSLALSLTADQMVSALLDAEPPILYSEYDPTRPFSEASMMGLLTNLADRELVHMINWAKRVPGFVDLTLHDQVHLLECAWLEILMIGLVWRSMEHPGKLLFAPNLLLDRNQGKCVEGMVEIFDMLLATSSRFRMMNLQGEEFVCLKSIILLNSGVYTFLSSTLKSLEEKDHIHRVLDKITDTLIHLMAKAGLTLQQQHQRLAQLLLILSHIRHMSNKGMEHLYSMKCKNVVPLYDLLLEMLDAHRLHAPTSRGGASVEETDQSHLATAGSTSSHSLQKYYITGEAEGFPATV
Estrogen receptor (Homo sapiens) + Estrogen receptor beta (Homo sapiens), sequence (Q92731 whole entry, looked up, the tested form may be a part): as the sequence (Q92731 whole entry, looked up, the tested form may be a part) above
guinea pig Sigma Receptor, Non-selective Binding, SIGMAR1 (gene 100135589), sequence (Q60492 whole entry, looked up): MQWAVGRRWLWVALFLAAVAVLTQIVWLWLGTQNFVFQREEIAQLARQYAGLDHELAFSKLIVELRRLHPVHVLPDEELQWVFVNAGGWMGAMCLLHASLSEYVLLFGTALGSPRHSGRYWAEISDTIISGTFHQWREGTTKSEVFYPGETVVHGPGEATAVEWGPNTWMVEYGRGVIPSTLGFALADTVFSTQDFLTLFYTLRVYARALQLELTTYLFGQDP

O=c1ccc2ccccc2o1
inactive: [1] | [2]

O=C(O)c1ccccc1C(=O)OCc1ccccc1
inactive: [3] | [4] | [5]

Oc1ccc2ccccc2c1
active: [2] 37.7 µM | [7] 21.3 µM | [9] 7.87 µM | [10] 10.1 µM | [11] 8.73 µM
inactive: [3] | [4] | [6] | [8]

O=C(Nc1ccc(Cl)cc1)Nc1ccc(Cl)c(Cl)c1
inactive: [4] | [1] | [2] | [12]
active: [3] 4.86 µM

CCN(Cc1cccnc1)C(=O)c1cccc(Cl)c1[C@]1(C)C(=O)N(Cc2ccc(OC)cc2OC)c2ccc(Cl)cc21
inactive: [4] | [1] | [2]
active: [3] 2.59 µM | PGR (gene 5241) 9.73 µM | [6] 4.93 µM | [13] 1.55 µM

CN(C[C@@H](CC[N+]12CCC(C3CCCCC3)(CC1)CC2)c1ccc(Cl)c(Cl)c1)C(=O)c1cc(C(F)(F)F)cc(C(F)(F)F)c1
inactive: PGR (gene 5241)
active: [3] 21.3 µM | [4] 20.9 µM | [6] 6.49 µM | [12] 17.5 µM | [10] 1.95 µM | [11] 16.7 µM

CCCCOC(=O)c1ccc(O)cc1
active: [2] 4.69 µM and 5.25 µM and 5.52 µM | [15] 4.2 µM | [7] 25 µM
inactive: [3] | [4] | [5] | PGR (gene 5241) | [6] | [14] | [8]

Cc1cc2c(cc1C(F)(F)F)N(C(=O)Nc1ccc(Oc3cccnc3C)nc1)CC2
inactive: [1] | [2]

OCCO
inactive: [3] | [4]

O=C(O)Cn1c(=O)n(Cc2ccc(Br)cc2F)c(=O)c2ccc(Cl)cc21
active: [8] 42.4 µM
inactive: [3] | [1] | [2]

CC[C@@H]1C[C@H](N(Cc2cc(C(F)(F)F)cc(C(F)(F)F)c2)C(C)=O)c2cc(C(F)(F)F)ccc2N1C(=O)OC(C)C
inactive: [1] | [2] | PGR (gene 5241) | [16] | [6]

CCCCCCCCCC(=O)O
inactive: [3] | [4] | [5] | [10]

CN(C)C(=O)C1(N2CCCCC2)CCN(CC[C@@]2(c3ccc(Cl)c(Cl)c3)CN(C(=O)c3ccccc3)CCO2)CC1
inactive: PGR (gene 5241)
active: [3] 11.8 µM | [4] 16.6 µM | [6] 3.41 µM | [15] 6 µM | [7] 6.54 µM | [12] 36 µM | [9] 13.5 µM | [10] 2.76 µM

CCCCCCCCCCCCO
inactive: [1] | [2] | PGR (gene 5241)

CCCCCCCCCCCO
active: [17] 28.4 µM
inactive: [1] | [2] | [5]

NC(=O)c1nc(-c2cccc(-c3cc(F)ccc3OCC(F)(F)C(F)(F)F)c2)n[nH]1
inactive: [1]
active: [3] 50 µM | [4] 50 µM

O=c1c(-c2ccc(O)cc2)coc2cc(O)cc(O)c12
inactive: [3] | [4] | [16] | [14]
active: [8] 39.4 µM

NCc1cccc(C2CCN(C(=O)c3ccc(C#Cc4ccccc4F)o3)CC2)c1
active: [3] 14.6 µM | [4] 13.3 µM | [5] 40.8 µM | [6] 7.56 µM | [14] 15.4 µM | [15] 13.2 µM | [13] 25 µM | [7] 10 µM | [8] 5.98 µM | [9] 18.9 µM | [10] 1.79 µM | [11] 16.7 µM
inactive: [2] | PGR (gene 5241) | [12]

C[C@]12CC[C@@H]3c4ccc(O)cc4CC[C@H]3[C@@H]1CCC2=O
active: PGR (gene 5241) 0.159 µM | [11] 4.96 µM
inactive: [18] | [5] | [14]

O=CCCCC=O
inactive: [18] | [5] | [8]

C[C@]12CC[C@@H]3c4ccc(O)cc4CC[C@H]3[C@@H]1CC[C@H]2O
inactive: [5] | [6] | [8]
active: [18] 0.135 µM | [6] 374 nM and 448 nM and 261 nM | [7] 0.231 µM | [10] 0.252 µM

CCN(Cc1cccc(S(=O)(=O)O)c1)c1ccc(C(=C2C=CC(=[N+](CC)Cc3cccc(S(=O)(=O)O)c3)C=C2)c2ccccc2S(=O)(=O)[O-])cc1
inactive: [1] | [2]

CCCC(=O)OCCC(C)C
inactive: [3] | [4]
active: PGR (gene 5241) 17.2 µM

COc1cc(C(=O)NC2CCN(C)CC2)ccc1Nc1ncc2c(n1)N(C1CCCC1)CC(F)(F)C(=O)N2C
inactive: [2] | [11]
active: [3] 25.9 µM | [4] 52.5 µM | [1] 11 µM | [6] 9.44 µM | [15] 9.05 µM | [13] 1.27 µM | [7] 13.8 µM | [9] 9.31 µM | [10] 8.6 µM
